# Source: PubChem BioAssay
# Activity calls are given as the source filed them.
# Assays:
# [1] = E. coli DRC41 culture turbidity changes, primary screen, E. coli filamentation inducer project, strain DRC41, OD650, 48 h (AID 1152);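 note: E. coli MC1000 strain DRC41 lacking acrAB efflux pump and sulA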; conditions: E. coli DRC41 (acrAB sulA), higher = more signal, called active from +8 up or from −8 down
# [2] = small-molecule binders of probe aLefty1, primary screen, biochemical, small-molecule microarray, 635/667 nm fluorescence (AID 1153); conditions: higher = more signal;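 note: score merges spot fluorescence with signal-to-noise ratio from the scanned slide images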
# [3] = PSAC antagonists in infected red cells, primary screen, cell-based, P. falciparum Indochina, OD700, 1 h (AID 1154); conditions: P. falciparum Indochina infected RBC osmotic lysis, higher = more signal, called active from +8 up or from −8 down
# [4] = PSAC antagonists in infected red cells, primary screen, cell-based, P. falciparum Indochina, OD700, 2 h (AID 1155);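 note: lysis reports solute entry through the parasite surface anion channel PSAC; channel blockers reduce lysis of infected cells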; conditions: P. falciparum Indochina infected erythrocytes, osmotic lysis OD700; higher = more signal, called active from +8 up or from −8 down
# [5] = osmotic lysis modulators in infected erythrocytes, primary screen, PSAC antagonist project, cell-based, P. falciparum Indochina, OD700, 3 h (AID 1156); conditions: higher = more signal, called active from +8 up or from −8 down
# [6] = PSAC antagonists in infected red cells, primary screen, cell-based, P. falciparum Indochina, OD700, 18 h (AID 1157); conditions: P. falciparum Indochina infected erythrocytes, osmotic lysis OD700, 18 h; higher = more signal, called active from +8 up or from −8 down
# [7] = modulators of S6 phosphorylation in cells, primary screen, cell-based, A549, cytoblot, luminescence, serum-stimulated (AID 1158); conditions: A549 phospho-S6 cytoblot, 5 h, higher = more signal;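 note: serum-stimulated A549 lung adenocarcinoma cells; signal is phosphorylated S6 detected by cytoblot immunostaining with HRP secondary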
# [8] = molecular target: NADPH oxidase 2 (Homo sapiens) (UniProt P04839); assay: NOX2-dependent H2O2 signal modulators, primary screen, NOX inhibitor project, cell-based, HEK293-NOX2, PMA-stimulated, Amplex Red fluorescence (AID 1159); conditions: 45 min, higher = more signal, called active from +8 up or from −8 down; note: test concentration not given here
# Chain of NADPH oxidase 2 (Homo sapiens) (P04839 whole entry, looked up): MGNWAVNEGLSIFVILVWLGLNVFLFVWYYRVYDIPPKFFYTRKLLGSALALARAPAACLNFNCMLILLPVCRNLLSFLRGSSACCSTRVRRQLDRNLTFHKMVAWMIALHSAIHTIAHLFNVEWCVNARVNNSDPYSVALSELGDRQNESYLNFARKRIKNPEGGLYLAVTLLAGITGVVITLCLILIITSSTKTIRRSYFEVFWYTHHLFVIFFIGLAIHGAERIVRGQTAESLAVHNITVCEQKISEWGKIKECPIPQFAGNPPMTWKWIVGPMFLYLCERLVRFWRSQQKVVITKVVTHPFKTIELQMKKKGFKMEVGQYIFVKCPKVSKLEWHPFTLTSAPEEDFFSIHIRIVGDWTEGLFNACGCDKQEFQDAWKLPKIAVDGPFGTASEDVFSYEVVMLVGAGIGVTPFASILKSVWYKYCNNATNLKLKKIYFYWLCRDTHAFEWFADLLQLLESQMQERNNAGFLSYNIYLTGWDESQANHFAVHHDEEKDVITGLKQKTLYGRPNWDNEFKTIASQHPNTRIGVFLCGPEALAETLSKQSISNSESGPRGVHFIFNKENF
# [9] = molecular target: NADPH oxidase 4 (Homo sapiens) (UniProt Q9NPH5); assay: NOX4-dependent H2O2 signal modulators, primary screen, NOX inhibitor project, cell-based, HEK293-NOX4, tetracycline-induced, Amplex Red fluorescence (AID 1160); conditions: 45 min, higher = more signal, called active from +8 up or from −8 down
# Chain of NADPH oxidase 4 (Homo sapiens) (Q9NPH5 whole entry, looked up): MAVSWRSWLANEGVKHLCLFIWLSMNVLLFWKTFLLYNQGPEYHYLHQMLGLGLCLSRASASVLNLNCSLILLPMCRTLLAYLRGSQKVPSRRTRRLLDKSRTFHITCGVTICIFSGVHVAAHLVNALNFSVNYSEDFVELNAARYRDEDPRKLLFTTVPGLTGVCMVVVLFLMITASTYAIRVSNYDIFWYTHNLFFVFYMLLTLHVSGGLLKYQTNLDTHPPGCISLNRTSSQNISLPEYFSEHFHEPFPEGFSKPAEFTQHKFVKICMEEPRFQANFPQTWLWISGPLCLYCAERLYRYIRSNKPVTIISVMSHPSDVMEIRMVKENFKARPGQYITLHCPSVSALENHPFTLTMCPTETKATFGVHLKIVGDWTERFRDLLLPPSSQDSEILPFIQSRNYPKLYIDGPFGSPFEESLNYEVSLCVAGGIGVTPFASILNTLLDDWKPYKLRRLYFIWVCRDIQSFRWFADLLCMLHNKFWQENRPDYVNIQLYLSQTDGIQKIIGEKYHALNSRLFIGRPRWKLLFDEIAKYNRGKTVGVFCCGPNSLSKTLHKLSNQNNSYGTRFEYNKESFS
# [10] = molecular target: NADPH oxidase 5 (Homo sapiens) (UniProt Q96PH1); assay: NOX5-dependent H2O2 signal modulators, primary screen, NOX inhibitor project, cell-based, HEK293-NOX5, Amplex Red fluorescence (AID 1161); conditions: HEK293-NOX5, ionomycin, 45 min, higher = more signal
# Chain of NADPH oxidase 5 (Homo sapiens) (Q96PH1 whole entry, looked up): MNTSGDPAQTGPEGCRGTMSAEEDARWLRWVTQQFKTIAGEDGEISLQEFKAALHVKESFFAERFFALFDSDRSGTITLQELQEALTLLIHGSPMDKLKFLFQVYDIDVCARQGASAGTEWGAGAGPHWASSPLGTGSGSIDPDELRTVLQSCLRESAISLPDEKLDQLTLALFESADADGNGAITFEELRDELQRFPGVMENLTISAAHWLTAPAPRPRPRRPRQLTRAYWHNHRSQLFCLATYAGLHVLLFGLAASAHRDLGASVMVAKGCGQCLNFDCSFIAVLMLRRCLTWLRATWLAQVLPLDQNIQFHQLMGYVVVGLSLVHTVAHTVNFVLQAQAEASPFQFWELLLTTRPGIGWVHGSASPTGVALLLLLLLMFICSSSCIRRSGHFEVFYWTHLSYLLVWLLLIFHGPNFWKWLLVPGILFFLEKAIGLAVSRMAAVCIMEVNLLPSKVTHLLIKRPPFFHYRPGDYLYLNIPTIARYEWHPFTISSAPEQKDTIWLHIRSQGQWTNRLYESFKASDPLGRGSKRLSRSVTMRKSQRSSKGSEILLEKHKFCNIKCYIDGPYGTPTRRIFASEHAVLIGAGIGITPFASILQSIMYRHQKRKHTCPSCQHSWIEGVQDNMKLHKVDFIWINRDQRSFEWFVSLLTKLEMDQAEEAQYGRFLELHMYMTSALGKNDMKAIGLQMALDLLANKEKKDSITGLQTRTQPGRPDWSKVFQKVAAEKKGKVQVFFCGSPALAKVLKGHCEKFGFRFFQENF
SMILES,z-score [1],composite z-score [2],z-score [3],z-score [4],z-score [5],z-score [6],z-score [7],z-score [8],z-score [9],z-score [10]
COCCOC(=O)N1C(=O)[C@@]2(c3cc(C#CCC(C(=O)OC)C(=O)OC)ccc31)[C@H](c1ccc(OCCO)cc1)N1[C@H](c3ccccc3)[C@H](c3ccccc3)OC(=O)[C@H]1[C@@H]2C(=O)N1CCc2cc(OC)c(OC)cc2C1,-0.0746 (inactive),0.269,6.85 (inactive),2.56 (inactive),0.324 (inactive),1.78 (inactive),-0.215,2.22 (inactive),1.17 (inactive),1.29
CC[C@@H]1C=C(C(=O)O)[C@H](c2ccc(C#N)cc2)N1S(=O)(=O)c1ccc(C)cc1,-0.29 (inactive),0.276,1.48 (inactive),0.544 (inactive),-0.158 (inactive),0.192 (inactive),-0.436,0.452 (inactive),-0.156 (inactive),-0.848
COCCOC(=O)N1C(=O)[C@@]2(c3cc(C#CCNC(N)=O)ccc31)[C@H](C(N)=O)[C@H]1C(=O)O[C@H](c3ccccc3)[C@H](c3ccccc3)N1[C@@H]2c1ccccc1OCCO,-0.77 (inactive),0.0299,6.57 (inactive),0.793 (inactive),1.18 (inactive),0.269 (inactive),-0.309,1.9 (inactive),1.37 (inactive),0.198
N[C@@H](Cc1ccccc1)C(=O)NCc1cn(Cc2ccccc2)nn1,0.676 (inactive),0.397,-0.39 (inactive),0.262 (inactive),-0.0107 (inactive),-0.0074 (inactive),0.0064,0.64 (inactive),0.359 (inactive),0.255
COc1ccc(CCNC(=O)[C@@]2(Cc3ccccc3I)c3ccccc3C(=O)N(C3CCCCC3)[C@H]2c2ccc(CO)cc2)cc1,0.535 (inactive),-0.104,3.52 (inactive),0.502 (inactive),1.27 (inactive),-0.31 (inactive),3.35,0.189 (inactive),-1.09 (inactive),-2.19
C=CC[C@]1(C(=O)N2CCCCC2)N=C(c2ccc(OCCCO)cc2)O[C@H]1c1ccccc1CN=[N+]=[N-],0.678 (inactive),0.454,23.1 (active),4.57 (inactive),2.81 (inactive),1.08 (inactive),0.83,-3.31 (inactive),-0.616 (inactive),-1.46
COC(=O)[C@@]1(Cc2ccc(OC)cc2)[C@H]2c3cc(C(=O)N4CCCC4)n(CCc4c[nH]c5ccc(OC)cc45)c3C[C@H]2CN1C(=O)c1ccccc1,-1.61 (inactive),0.894,4.25 (inactive),0.71 (inactive),1.42 (inactive),1.57 (inactive),0.0592,0.547 (inactive),1.14 (inactive),1.38
CCOC(=O)C[C@H]1[C@H](OC(=O)Cc2ccc3c(c2)OCO3)[C@@H](NC(=O)c2ccc3ccccc3n2)c2cc(OCCCO)ccc2N1C(=O)c1ccccc1,1.43 (inactive),0.101,8.88 (active),1.32 (inactive),-0.576 (inactive),0.308 (inactive),-0.246,-1.88 (inactive),0.521 (inactive),-2
COCC(=C=CC[C@H](O)c1ccc(OCCO)cc1)CCO,0.367 (inactive),0.0774,9.25 (active),1.02 (inactive),0.934 (inactive),0.381 (inactive),-0.439,1.03 (inactive),0.57 (inactive),-0.704
COC(=O)[C@@]1(Cc2ccc(OC)cc2)[C@H]2c3cc(C(=O)N(C)C)n(Cc4ccc(C)o4)c3C[C@H]2CN1C(=O)c1ccccc1,-0.155 (inactive),0.346,4.12 (inactive),0.057 (inactive),1.3 (inactive),0.594 (inactive),1.5,-0.351 (inactive),-0.0809 (inactive),-3.41
[N-]=[N+]=Nc1ccccc1C[C@@]1(C(=O)NCCN2CCOCC2)N=C(c2ccc(OCCCO)cc2)O[C@@H]1c1ccccc1N=[N+]=[N-],-0.374 (inactive),0.632,30.8 (active),30.8 (active),2.72 (inactive),2.78 (inactive),-0.26,-2.91 (inactive),-0.157 (inactive),-1.6
CC(C)[Si](C#CCCCC#N)(O[C@H](c1ccccc1)c1cn(Cc2ccccc2)nn1)C(C)C,1.99 (inactive),-0.253,1.05 (inactive),0.0907 (inactive),0.866 (inactive),0.137 (inactive),0.249,-0.502 (inactive),0.912 (inactive),0.536
COc1cc(NN2C(C(O)c3ccc(N(C)C)cc3)C=CC3C(=O)N(c4ccccc4)C(=O)C32)cc(OC)c1OC (stereo not given),-2.71 (inactive),0.315,1.76 (inactive),-0.891 (inactive),0.742 (inactive),-0.765 (inactive),1.15,-2.65 (inactive),-4.37 (inactive),-4.75
Oc1ccc2cc[n+](Cc3cc4c(cc3Br)OCO4)cc2c1,1.27 (inactive),-0.196,2.67 (inactive),0.864 (inactive),-0.655 (inactive),0.474 (inactive),0.122,-0.546 (inactive),-0.154 (inactive),0.389
O=C(NCCN1CCOCC1)[C@@H]1c2ccccc2C(=O)N(Cc2ccccc2Cl)[C@H]1c1ccc(CO)cc1,0.446 (inactive),0.121,4.63 (inactive),0.466 (inactive),0.297 (inactive),0.306 (inactive),-0.467,-0.112 (inactive),0.34 (inactive),-0.371
CCN(CC)c1ccc(N2CC=CC34O[C@@H]5/C=C\CCCOC(=O)C5[C@H]3C(=O)N(C(C)CO)[C@@H]4C2=O)cc1 (stereo not given in full),1.56 (inactive),-0.0814,0.733 (inactive),-0.264 (inactive),1.33 (inactive),-0.306 (inactive),0.0073,0.275 (inactive),-0.0723 (inactive),0.83
C=CCN1C(=O)[C@]2(CCS(=O)(=O)c3ccccc3)N=C(c3ccc(OCCCO)cc3)O[C@@H]2c2ccccc21,0.836 (inactive),0.303,29.1 (active),23.3 (active),1.29 (inactive),4.76 (inactive),1.76,-0.428 (inactive),0.835 (inactive),1.28
CC1CC/C=C\[C@H]2OC34C=CCN(C(C)(C)C)C(=O)[C@H]3N(CCCCCO)C(=O)[C@@H]4C2C(=O)O1 (stereo not given in full),-0.121 (inactive),-0.0984,0.204 (inactive),0.437 (inactive),-0.136 (inactive),0.21 (inactive),-0.333,0.673 (inactive),-0.225 (inactive),1.3
O=C1OCCC=C[C@H]2OC34C=CCN(c5ccc6ccccc6c5)C(=O)[C@H]3N(CCCO)C(=O)[C@@H]4C12 (stereo not given in full),0.181 (inactive),-0.291,0.204 (inactive),-0.568 (inactive),0.676 (inactive),-1.27 (inactive),0.684,0.755 (inactive),-0.644 (inactive),0.741
COC(=O)[C@@H]1N=C(c2ccc(OCCCO)cc2)O[C@@H]1C,0.608 (inactive),0.0945,19 (active),2.23 (inactive),0.404 (inactive),0.448 (inactive),0.299,-1.93 (inactive),0.134 (inactive),-0.647
C=CCNC(=O)[C@@H]1[C@H]2C(=O)O[C@H](c3ccccc3)[C@H](c3ccccc3)N2[C@H](c2ccccc2OCCO)[C@@]12C(=O)Nc1ccc(C#CCC(C(=O)OC)C(=O)OC)cc12,-0.79 (inactive),0.666,4.93 (inactive),1.81 (inactive),0.622 (inactive),1.36 (inactive),-0.304,0.21 (inactive),0.161 (inactive),1.98
CCOC(=O)C1=C[C@@H](c2ccccc2)N(S(=O)(=O)c2ccc(C)cc2)[C@H]1c1ccc(OC)cc1,-1.11 (inactive),1.02,1.18 (inactive),1.07 (inactive),0.106 (inactive),0.512 (inactive),-0.887,0.156 (inactive),1.02 (inactive),-0.348
COCCOC(=O)N1C(=O)[C@@]2(c3cc(C#CC4=CCCCC4)ccc31)[C@H](c1ccccc1OCCO)N1[C@H](c3ccccc3)[C@H](c3ccccc3)OC(=O)[C@H]1[C@@H]2C(=O)N1CCN(c2ncccn2)CC1,0.978 (inactive),1.04,1.04 (inactive),-0.579 (inactive),0.281 (inactive),-0.492 (inactive),0.65,0.976 (inactive),0.868 (inactive),1.32
Cc1ccc(N2C(=O)c3ccccc3[C@@H](C(=O)NCCCN(C)C)[C@@H]2c2ccc(CO)cc2)nc1,0.0376 (inactive),-0.724,1.06 (inactive),0.392 (inactive),0.591 (inactive),0.304 (inactive),-0.337,0.911 (inactive),0.115 (inactive),0.513
Cc1ccc(S[C@]2(C(=O)NCC(F)(F)F)CC(=O)N(Cc3cc(C(F)(F)F)cc(C(F)(F)F)c3)[C@@H]2c2ccc(CO)cc2)cc1,-0.415 (inactive),-0.146,1.74 (inactive),0.594 (inactive),-0.573 (inactive),0.501 (inactive),-0.488,-0.0338 (inactive),0.0959 (inactive),0.496
C=CCNC(=O)[C@@H]1[C@H]2C(=O)O[C@H](c3ccccc3)[C@H](c3ccccc3)N2[C@H](c2ccc(OCCO)cc2)[C@@]12C(=O)N(C(=O)OCCOC)c1ccc(C#Cc3ccc(OC)cc3)cc12,-0.0604 (inactive),0.302,3.58 (inactive),1.28 (inactive),0.0207 (inactive),0.776 (inactive),-0.492,1.78 (inactive),0.437 (inactive),0.986
